Source: PubChem (National Center for Advancing Translational Sciences (NCATS))
The entries come from a sample that favours hits as a whole.
Tb PYK inh: qHTS of Trypanosoma Brucei Inhibitors; TbPYK enzyme, Kinase-Glo Plus ATP luminescence, 45 min; Potency, µM (titrated, usually from 76.8 µM), without a hit: top-dose activity, negative = inhibition, usual class: inhibitors; pyruvate kinase (Trypanosoma brucei), Q57TT1; 410,000 compounds, 0.12% hits; AID 624173, 2012; also: potency is read from the fitted curve at half-maximal effect; % is scaled to controls: 0 for no effect and ±100 for the full control effect; nearly all actives have a fitted effect of over 50% in size
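In this concentration-response screen, enzyme-free wells defined baseline while DMSO plates tracked drift. Each reaction combined TbPYK, substrate, compound and 130 uM ADP for 45 min at room temperature. Kinase-Glo Plus luminescence gave the signal.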
Shiga inhibitor: A qHTS for Small Molecule Inhibitors of Shiga Toxin | Vero cells, Shiga toxin protein synthesis inhibition reporter | inhibition, % at 38.7 µM | 290,000 compounds, 9.2% hits; in the data active = inhibition mostly above about 28%, no sharp cut-off; inactive = mostly below about 43%; also: 0% is about no effect
Giardia FBPA inh: qHTS Assay for Inhibitors of Fructose-1,6-bisphosphate Aldolase from Giardia Lamblia | A8B2U2 | purified Giardia FBPA | Potency, µM (highest dose often 59.6 µM), for the others: at the top dose activity, negative = inhibition, hits mostly inhibitors | 290,000 compounds, 0.71% hits; also: potency is read from the fitted curve at half-maximal effect; % is scaled to controls: 0 for no effect and ±100 for the full control effect; nearly all actives have a fitted effect of over 55% in size
Target sequence (A8B2U2 whole entry, looked up): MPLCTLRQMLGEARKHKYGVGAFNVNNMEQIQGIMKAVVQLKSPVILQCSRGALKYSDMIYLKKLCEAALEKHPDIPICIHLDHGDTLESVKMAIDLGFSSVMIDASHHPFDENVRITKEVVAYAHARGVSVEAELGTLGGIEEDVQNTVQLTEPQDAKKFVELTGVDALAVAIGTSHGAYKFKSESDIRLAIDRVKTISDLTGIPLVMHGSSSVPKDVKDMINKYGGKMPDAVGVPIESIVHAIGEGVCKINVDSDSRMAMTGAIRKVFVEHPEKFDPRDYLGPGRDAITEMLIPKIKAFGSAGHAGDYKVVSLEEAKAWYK
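Giardia FBPA (40 nM reagent) was preincubated 10 min at RT with compound (up to 57.5 uM final), then substrate plus GAPDH/TPI/NAD/arsenate coupling system with diaphorase/resazurin was added; resorufin fluorescence (525/598 nm) was read after 20 min.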
RE007 growth inh: qHTS Assay for Inhibitors of the HIV-1 protein Vpr; 360,000 compounds, 0.21% hits; Potency, µM (highest dose often 92.2 µM), without a hit: top-dose activity change, negative = less growth, most hits filed as inhibitors; S. pombe RE007 Vpr strain, BacTiter-Glo ATP luminescence, 24 h; active = well fitted falling curve with a large enough effect; inconclusive = small, poorly fitted or top-dose-only effect; inactive = no such curve, though single readings can be large or run the other way; also: potency is read from the fitted curve at half-maximal effect; % is scaled to controls: 0 for no effect and ±100 for the full control effect; nearly all actives have a fitted effect of over 50% in size
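Fission yeast RE007 carrying one integrated HIV-1 vpr copy, seeded at OD 0.01 in PMG+AL medium with 23 nL pinned compound. Grown 24 h at 30 degrees; viability read by BacTiter-Glo luminescence after 5 min.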
LmPK inh: qHTS Assay for Inhibitors of Leishmania Mexicana Pyruvate Kinase (LmPK); 290,000 compounds, 0.37% hits; Potency, µM (highest dose often 57.5 µM), for inactives: top-dose activity change, negative = inhibition, actives largely listed as inhibitors; purified LmPK, Kinase-Glo ATP luminescence, 1 h; also: potency is read from the fitted curve at half-maximal effect; % is scaled to controls: 0 for no effect and ±100 for the full control effect
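Kinase-Glo luminescence read after 1 h RT reaction of 0.1 nM LmPK with 0.5 mM PEP and 0.1 mM ADP. Activity scaled between uninhibited and enzyme-free controls.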
CHX counter: Cycloheximide Counterscreen for Small Molecule Inhibitors of Shiga Toxin; cell reporter, cycloheximide protein synthesis inhibition counterscreen; AID 2314, 2010; max response, %; 300,000 compounds, 12% hits; in the data active = max response mostly above about 13%, no sharp cut-off; inactive = mostly below about 14%; also: read at 38.3 µM for the half of the compounds with a filed dose; 0% is about no effect
An asterisk follows results filed as active; [ ] = remark or other dose. Unless noted, calls follow the shape of the dose curve; as a rule, active = well fitted curve in the direction sought with a large enough effect; inconclusive = small, poorly fitted or top-dose-only effect, or another doubt; inactive = no such curve, though single readings can be large; an effect the other way counts as inactive or inconclusive.

COC(=O)c1c(-c2ccccc2)c[nH]c1C was read as Tb PYK inh 2%, Shiga inhibitor 82*, Giardia FBPA inh -4%, RE007 growth inh 27%, LmPK inh -1% and CHX counter 24*.
`CCCCC(=O)Nc1ncc(Br)s1` gave Tb PYK inh 26%, Shiga inhibitor 32, Giardia FBPA inh 6%, RE007 growth inh 4%, LmPK inh 4% and CHX counter 11*.
For Cc1csc(NC(=O)CSc2nnc(-c3ccccc3)o2)n1 the results were Tb PYK inh -13%, Shiga inhibitor 52*, Giardia FBPA inh 0%, RE007 growth inh -15%, LmPK inh 10% and CHX counter 28*.
For CCc1ccc(NC(=S)N2CCCC2)cc1 the results were Tb PYK inh -4%, Shiga inhibitor 78*, RE007 growth inh 1%, LmPK inh -1% and CHX counter 36*.
COc1ccc(C(=O)NNC(=O)CSc2nnc(C(C)C)n2C)cc1 was read as Tb PYK inh 3%, Shiga inhibitor -9, Giardia FBPA inh -5%, RE007 growth inh inconclusive, LmPK inh 1% and CHX counter -5.
Screening CCC12CN3CC(CC)(CN(C1)C3c1cc(Br)ccc1OC)C2=O (stereo not given) returned Tb PYK inh -1%.
For CCCCOc1ccc(CC2CCC(=O)NC2=O)cc1 (stereo not given) the results were Tb PYK inh 3%, Shiga inhibitor 3, Giardia FBPA inh -5%, RE007 growth inh 25%, LmPK inh -12% and CHX counter 13*.
Screening CC(C)CC(=O)Nc1ncc([N+](=O)[O-])s1 returned Tb PYK inh -12%, Shiga inhibitor 84*, Giardia FBPA inh -19%, RE007 growth inh -20%, LmPK inh 1% and CHX counter 41*.
Screening O=C(COc1ccc(F)cc1F)Nc1cccnc1 returned Tb PYK inh 2%, Shiga inhibitor 15, RE007 growth inh -10%, LmPK inh -2% and CHX counter 14.
For CN1CCN(C2CC(=O)N(c3ccc4c(c3)OCCO4)C2=O)CC1 (stereo not given) the results were Tb PYK inh 5%, Shiga inhibitor 54, Giardia FBPA inh -14%, RE007 growth inh 18%, LmPK inh 6% and CHX counter 34*.
Screening CC(=O)Nc1ccc2nc(SCC(=O)Nc3ccc(N4CCOCC4)c(Cl)c3)sc2c1 returned Tb PYK inh -11%, Shiga inhibitor 98*, Giardia FBPA inh 2%, RE007 growth inh 3%, LmPK inh 5% and CHX counter 69*.
COc1ccc(C2=Nn3c(nnc3-c3ccc(OC)cc3OC)SC2)c(OC)c1 was read as Shiga inhibitor -9, Giardia FBPA inh 1% and CHX counter -4.
Screening C=CCNCCOCCOc1ccc(Cl)cc1C(C)(C)C returned Tb PYK inh 3%, Shiga inhibitor -17, Giardia FBPA inh -28%, RE007 growth inh -4%, LmPK inh -4% and CHX counter -1.
For CSc1ccccc1OCc1cc(C(=O)NCCCc2ccccc2)no1 the results were Tb PYK inh -4%, Shiga inhibitor 33, Giardia FBPA inh -1%, RE007 growth inh -23%, LmPK inh -1% and CHX counter 6.
Screening CCc1ccc(NC(=O)C2CCCCC2C(=O)O)cc1 (stereo not given) returned Tb PYK inh 2%, Shiga inhibitor -4, Giardia FBPA inh 1%, RE007 growth inh -3%, LmPK inh 2% and CHX counter 6.
Cc1nn(-c2cc(N3CCCCC3)ccc2N)c(=O)c2ccccc12 was read as Tb PYK inh -12%, Shiga inhibitor -2, Giardia FBPA inh 7%, RE007 growth inh 18%, LmPK inh -1% and CHX counter -3.
For Cc1ccc(C(=O)OCC(=O)NCc2cccs2)cc1 the results were Tb PYK inh -2%, Shiga inhibitor 14, Giardia FBPA inh 3%, RE007 growth inh -2%, LmPK inh -2% and CHX counter -2.
O=C1CCC(C(=O)NCCN2C(=O)S/C(=C\c3cccnc3)C2=O)=NN1 was read as Tb PYK inh -8%, Shiga inhibitor -23, Giardia FBPA inh -10%, RE007 growth inh 0%, LmPK inh -6% and CHX counter -2.
CCCC1CCC(c2ccc(OCC)cc2)=CC1=O (stereo not given) was read as Tb PYK inh 3%, Shiga inhibitor 34*, Giardia FBPA inh 0%, RE007 growth inh 5%, LmPK inh 1% and CHX counter 43*.
`O=[N+]([O-])c1ccc(/C=N/NC2=NS(=O)(=O)c3ccccc32)cc1` gave Tb PYK inh 0%, Shiga inhibitor -7, Giardia FBPA inh -8%, RE007 growth inh -16%, LmPK inh 1% and CHX counter 2.
CC(=O)Nc1ccc2c(c1)nc1n2CCN(C2CCCCC2)C1 was read as Tb PYK inh 2%, Shiga inhibitor 47, Giardia FBPA inh -27%, RE007 growth inh 8%, LmPK inh 0% and CHX counter 29*.
COc1ccc(C)cc1NC(=O)N1CCN(c2nnc(C)c3c(C)n(-c4ccccc4)nc23)CC1 was read as Tb PYK inh -6%.
O=C(CSc1nc2c([nH]c3ccccc32)c(=O)n1-c1ccccc1)Nc1ccc2c(c1)OCO2 was read as Tb PYK inh -3%.
Screening Cc1ccc(Cl)c2sc(NC(=O)CS(=O)(=O)c3ccc(Cl)cc3)nc12 returned Tb PYK inh 6%[15.4 µM].
Screening C/C(=N\NC(=O)c1ccc(Cl)c(Cl)c1)c1cccc(NC(=O)C(C)C)c1 returned Tb PYK inh 1%, Shiga inhibitor 29, Giardia FBPA inh -5%, RE007 growth inh -1%, LmPK inh 2% and CHX counter 36.
Screening Cc1ccc(N/C=C/C(=O)c2ccco2)c(O)c1 returned Tb PYK inh -3%, Shiga inhibitor 70*, Giardia FBPA inh -12%, RE007 growth inh -15%, LmPK inh -12% and CHX counter 60*.
Screening Cc1cc(C)n2c(Br)c(CSc3nc4ccccc4s3)nc2n1 returned Tb PYK inh 5%, Shiga inhibitor 17, Giardia FBPA inh -15%, RE007 growth inh -25%, LmPK inh 1% and CHX counter 34*.
For CCOC(=O)c1cccc(NC(=O)CCn2c(-c3ccc(F)cc3)cc(C(=O)OCC)c2C)c1 the results were Tb PYK inh 1%[15.4 µM].
